{"source": "PubChem BioAssay (NCATS)", "note": "Inconclusive results are not listed. Activity calls are given as the source filed them. The call rests on the fitted dose curve; in most records, active means well fitted curve in the direction sought with a large enough effect; inconclusive means small, poorly fitted or top-dose-only effect, or another doubt; inactive means no such curve, though single readings can be large or run the other way."}
{"assay": "HepG2 viability counterscreen (readout 1: protease activity) against the NCATS DSHEA and TCM libraries (AID 1794841);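 further: cells exposed to compounds for about 24 h before the protease read; 0% is about no effect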", "conditions": "qHTS concentration series; series mostly up to 27.3 µM; activity change, negative = inhibition: at the top concentration", "how_it_was_run": "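HepG2 cells (1,000 cells/well) attached ~4 h, then treated ~24 h at 37C with substances. Protease activity read by GF-AFC (25 uM final, 30 min, Ex/Em 380/510 nm); ATP content then by CellTiter-Glo luminescence.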"}
{"smiles": "CCCCC/C=C\\C/C=C\\C/C=C\\CCCCC(=O)O", "activity change, negative = inhibition": "15.8% [at 3.42 µM] (inactive)"}
{"smiles": "CC(C)=CCC/C(C)=C/CC/C(C)=C/CC/C(C)=C/CC1=C(C)C(=O)c2ccccc2C1=O", "activity change, negative = inhibition": "5.06% (inactive)"}
{"smiles": "CC/C=C\\C/C=C\\C/C=C\\CCCCCCCC(=O)O", "activity change, negative = inhibition": "-12.2% (inactive)"}
{"smiles": "C=C1CC[C@H](O)CC1=C/C=C1\\CCC[C@]2(C)[C@@H]([C@H](C)/C=C/[C@H](C)C(C)C)CC[C@@H]12", "activity change, negative = inhibition": "41.1% (inactive)"}
{"smiles": "CC/C=C\\C/C=C\\C/C=C\\C/C=C\\C/C=C\\CCCC(=O)O", "activity change, negative = inhibition": "8.77% (inactive)"}
{"smiles": "CCCCCCCCCCCC(=O)OCC(O)CO", "note": "(stereo not given)", "activity change, negative = inhibition": "-13.2% (inactive)"}
{"smiles": "O=C(O)/C=C/c1ccccc1", "activity change, negative = inhibition": "-4.49% [at 46.6 µM] (inactive)"}
{"smiles": "COC1=C(OC)C(=O)C(C/C=C(\\C)CC/C=C(\\C)CC/C=C(\\C)CC/C=C(\\C)CC/C=C(\\C)CC/C=C(\\C)CC/C=C(\\C)CC/C=C(\\C)CC/C=C(\\C)CCC=C(C)C)=C(C)C1=O", "activity change, negative = inhibition": "-0.82% (inactive)"}
{"smiles": "CC/C=C\\C/C=C\\C/C=C\\C/C=C\\C/C=C\\C/C=C\\CCC(=O)O", "activity change, negative = inhibition": "3.06% (inactive)"}
{"smiles": "Oc1cccc(O)c1O", "activity change, negative = inhibition": "15.5% (inactive)"}
{"smiles": "C=C1CC[C@H](O)C/C1=C\\C=C1/CCC[C@]2(C)[C@@H]([C@H](C)CCCC(C)C)CC[C@@H]12", "activity change, negative = inhibition": "-16.3% (inactive)"}
{"smiles": "Cc1ncc(C[n+]2csc(CCO)c2C)c(N)n1", "activity change, negative = inhibition": "-1.47% (inactive)"}
{"smiles": "CC[C@H](CC[C@@H](C)[C@H]1CC[C@H]2[C@@H]3CC=C4C[C@@H](O)CC[C@]4(C)[C@H]3CC[C@]12C)C(C)C", "activity change, negative = inhibition": "-19.5% (inactive)"}
{"smiles": "CC(C)=CCC/C(C)=C/C=C/C(C)=C/C=C/C(C)=C/C=C/C=C(C)/C=C/C=C(C)/C=C/C=C(\\C)CCC=C(C)C", "activity change, negative = inhibition": "3.36% (inactive)"}
{"smiles": "CC1=CCC2CC1C2(C)C", "note": "(stereo not given)", "activity change, negative = inhibition": "-7.42% (inactive)"}
